In PubChem BioAssay (NCATS):
Where “and” joins values, the source holds several entries; their conditions need not be identical. Equal entries are not always repeated. Records with an inconclusive call do not appear. Some structures have more than one record in an assay (separate samples or runs), and their calls can disagree. Calls of active or inactive are those of the source. The call rests on the fitted dose curve; in most records, active means well fitted inhibition curve with a large enough effect; inconclusive means small, poorly fitted or top-dose-only effect; inactive means no such curve, though single readings can be large or run the other way. Where a SMILES comes first, the peptide text is derived from it. [ ]: non-standard residue; d: D form. pGlu = O=C1CC[C@@H](C(=O)O)N1

Assay: Primary qHTS for inhibitors of nuclear receptor binding SET domain protein 2 (NSD2) in an RCH-ACV wild type WT cells (2C) (AID 1645877); further: nearly all actives have a fitted effect of over 70% in size
Conditions: RCH-ACV (leukaemia line) NSD2 WT (2C) viability, CellTiter-Glo, 72 h; series mostly up to 44.9 µM; activity change, negative = cell killing: at the top concentration
On the % scale 0 is the no-effect control and ±100 the full control effect; potency means the concentration at half of the fitted maximal effect.

Row | SMILES | activity change, negative = cell killing | Potency | outcome
1 | O=C(O)CCCC[P+](c1ccccc1)(c1ccccc1)c1ccccc1 | 0.748% (inactive) |  | 
2 | CC(=O)[C@H]1CC[C@H]2[C@@H]3C=CC4=CC(=O)CC[C@@]4(C)[C@@H]3CC[C@]12C |  | 23.7 µM (active) and inactive | 
3 | COCCc1ccc(OCC2CO2)cc1 (stereo not drawn) | -18.7% (inactive) |  | 
4 | Cc1cc(=O)oc2cc(O[C@@H]3SC[C@@H](O)[C@H](O)[C@H]3O)ccc12 |  |  | inactive
5 | CCNC(=O)[C@@H]1CCCN1C(=O)[C@H](CCCN=C(N)N)NC(=O)[C@H](CC(C)C)NC(=O)CNC(=O)[C@H](Cc1ccc(O)cc1)NC(=O)[C@H](CO)NC(=O)[C@H](Cc1c[nH]c2ccccc12)NC(=O)[C@H](Cc1cnc[nH]1)NC(=O)[C@@H]1CCC(=O)N1 ([pGlu]HWSYGLRP-NHEt) | 1.28% (inactive) |  | 
6 | O=C(O)c1[nH]n(-c2ccc(S(=O)(=O)O)cc2)c(=O)c1N=Nc1ccc(S(=O)(=O)O)cc1 | 5.71% (inactive) |  | 
7 | C1=CC2C3C=CC(C3)C2C1 (stereo not drawn) |  |  | inactive [at 91.9 µM]
8 | CCOC(=O)N1CCC(Nc2ccc(Cl)cc2N)CC1 |  | 11.9 µM (active) | 
9 | CN(C)CCOC1=Cc2ccccc2Sc2ccc(Cl)cc21 |  | 16.8 µM (active) | 
10 | O=C1CCCc2c(O)cccc21 | -8.78% (inactive) |  | 
11 | C[C@]12CCC(=O)C=C1CC[C@@H]1[C@@H]2[C@@H](O)C[C@@]2(C)[C@H]1CC[C@]2(O)C(=O)COC(=O)CCC(=O)O |  | 1.88 µM (active) | 
12 | c1ccc2c(c1)CCc1ccccc1N2 | 0.963% (inactive) |  | 
13 | CC1c2ccccc2CN1NC(=O)c1ccc(Cl)c(S(N)(=O)=O)c1 (stereo not drawn) | -5.5% (inactive) |  | 
14 | Cc1nc(N)nc(N)c1-c1ccc(Cl)c(Cl)c1 |  | 0.299 µM (active) | 
15 | CCOC(=O)C(O)c1ccccc1 (stereo not drawn) |  |  | inactive
16 | CCCCC(=O)OCC(=O)[C@H]1[C@H](C)C[C@H]2[C@@H]3C[C@H](F)C4=CC(=O)C=C[C@]4(C)[C@@]3(F)[C@@H](O)C[C@@]21C |  | 0.0033 µM (active) | 
17 | O=C(Nc1ccc(Cl)cc1)Nc1ccc(Cl)c(Cl)c1 |  | 6.68 µM (active) | 
18 | O=C(Oc1ccccc1)c1cccc(C(=O)Oc2ccccc2)c1 | -16.7% [at 91.9 µM] (inactive) |  | 
19 | CSCC[C@H](NC(=O)[C@H](Cc1c[nH]c2ccccc12)NC(=O)CCNC(=O)OC(C)(C)C)C(=O)N[C@@H](CC(=O)O)C(=O)N[C@@H](Cc1ccccc1)C(N)=O | -16.6% (inactive) |  | 

Row | SMILES | activity change, negative = cell killing | Potency | outcome
20 | COC(=O)/C=C\C(=O)OC |  |  | inactive
21 | COc1ccc2c(c1)CCCC2=O |  |  | inactive
22 | CC[C@@]1(O)C(=O)OCc2c1cc1n(c2=O)Cc2c-1nc1ccccc1c2/C=N/OC(C)(C)C | -94.8% (inactive) |  | 
23 | CCCCN(CCCC)C(C(N)=O)c1ccc(OC)cc1 (stereo not drawn) |  |  | inactive
24 | CCOC(=O)C1=C(C)NC(C)=C(C(=O)OCC)C1c1ccccc1/C=C/C(=O)OC(C)(C)C |  | 16.8 µM (active) | 
25 | COc1cc(C=O)ccc1O | 1.13% (inactive) |  | 
26 | CC(C)(C)C1CCC(CC2=C(O)c3ccccc3C(=O)C2=O)CC1 (stereo not drawn) |  | 9.44 µM (active) | 
27 | C[C@H]1C[C@H]2[C@@H]3CCC4=CC(=O)C=C[C@]4(C)[C@H]3C(=O)C[C@]2(C)[C@@]1(O)C(=O)CO |  |  | inactive
28 | O=C(CCCl)NCCc1ccccc1 | 9.38% (inactive) |  | 
29 | Cc1cc(OCCOCC[N+](C)(C)Cc2ccccc2)ccc1C(C)(C)CC(C)(C)C |  | 1.19 µM (active) | 
30 | O=C(Nc1ccc(Cl)cc1)Nc1ccc(Cl)c(C(F)(F)F)c1 |  | 2.99 µM (active) | 
31 | CN1CC(=O)N2[C@H](c3ccc4c(c3)OCO4)c3[nH]c4ccccc4c3C[C@@H]2C1=O |  | inactive | 
32 | CC(=O)OCC(=O)Nc1cc(C#N)cc(NC(=O)COC(C)=O)c1Cl | -1.1% (inactive) |  | 
33 | O=[N+]([O-])c1cncn1CCN1CCOCC1 |  | inactive | 
34 | CCCCCCCCCCCCCCCCCCN(C)C | 1.95% (inactive) |  | 
35 | CCC1=C[C@@H]2CN(C1)Cc1c([nH]c3ccccc13)[C@@](C(=O)OC)(c1cc3c(cc1OC)N(C)[C@H]1[C@@](O)(C(=O)OC)[C@H](OC(C)=O)[C@]4(CC)C=CCN5CC[C@]31[C@@H]54)C2 |  | 2.1 nM (active) and 162 nM (active) | 
36 | O=C1CC2(CCCC2)CC(=O)N1CCNCC1COc2ccccc2O1 (stereo not drawn) | -4.89% (inactive) |  | 
37 | CC(=O)Nc1ccc(S(=O)(=O)Nc2cc(C)on2)cc1 |  |  | inactive
38 | OCc1c[nH]c2ccccc12 |  | 24.3 µM (active) | 
